Screens from PubChem BioAssay.
Shown are actives, neighbours in structure and some others; about 4.6% of the full set was active somewhere.
D1 ag: activates the human D1 dopamine receptor; P21728; HEK293 T-REx D1 cells, calcium flux, agonist mode; activation, % at 2 µM; 1% of 360,000 active; AID 504660
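Inducible HEK293 T-REx D1 cells, force-coupled to calcium signalling, were plated at 4000 cells/well with tetracycline and held overnight at 30 C. After no-wash calcium dye loading, compound-evoked calcium rise over 180 s flagged agonists.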
D1 PAM: human D1 dopamine receptor positive modulation | HEK293 TREx D1 cells, calcium flux, dopamine EC20 potentiation | potentiation, % at 10 µM | 0.036% of 360,000 active; in the data active means potentiation above about 30%
TRHR PAM: allosterically enhances the human TRH receptor | 0.66% of 360,000 active | enhancement, % at 2 µM | P34981 | TRHR cells, fluo-8 calcium fluorescence, EC20 TRH enhancement; in the data active means enhancement above about 30%
Target sequence (P34981 whole entry, looked up): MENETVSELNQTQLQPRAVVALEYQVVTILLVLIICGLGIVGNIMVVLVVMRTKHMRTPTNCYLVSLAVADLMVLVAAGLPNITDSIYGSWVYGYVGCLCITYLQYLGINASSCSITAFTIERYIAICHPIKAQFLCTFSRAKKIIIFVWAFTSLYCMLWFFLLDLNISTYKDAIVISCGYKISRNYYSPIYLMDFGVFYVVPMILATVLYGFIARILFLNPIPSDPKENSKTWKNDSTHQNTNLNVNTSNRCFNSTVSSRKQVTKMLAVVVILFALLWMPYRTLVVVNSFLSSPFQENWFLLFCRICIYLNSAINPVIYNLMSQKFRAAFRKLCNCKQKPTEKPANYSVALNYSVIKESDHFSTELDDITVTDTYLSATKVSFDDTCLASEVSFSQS
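TRHR-expressing cells loaded with fluo-8 calcium dye were read kinetically (ex 480/em 530) during compound addition, then stimulated with an EC20 of TRH (10 nM final). Enhancement of the Gq-mediated intracellular calcium response was scored.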
D1 antagonist: blocks dopamine activation of the human D1 receptor; P21728; HEK293 TREx D1 cells, calcium flux, dopamine EC80; active compounds read low; activity change, negative = inhibition, % at 10 µM; 3.2% of 360,000 active; in the data active means activity change below about -30%
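HEK293 T-REx cells expressing inducible, force-coupled D1 receptor; no-wash Ca dye, 30–90 min RT. Cmpd → 180 s read at 1 Hz → EC80 DA → 180 s read.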
TRHR ag: activates the human TRH receptor; P34981; TRHR cells, calcium flux fluo-8, FDSS agonist mode; activation, % at 2 µM; 0.18% of 360,000 active; AID 493084
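TRHR-expressing cells loaded with fluo-8 calcium dye; 23 nL library compound pin-transferred, kinetic FDSS fluorescence (Ex 480/Em 530) recorded about 180 s for agonist-induced calcium release, before a 10 nM TRH EC20 addition for potentiator mode.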
Each line names hits and unclear results; the compound was inactive in the other large screens. Unless noted, no stated cut-off is given here; in the data, active means activation above about 30%; inactive means the rest.

COc1ccc(/C=N/Nc2ncnc3c2[nH]c2ccccc23)c(OC)c1OC	none
Cc1c(C(=O)N2CCCC2)oc2c1-c1nn(CC(=O)NCCCN3CCCCC3)cc1CC2	D1 antagonist -31
N#Cc1c(-c2ccc3c(c2)OCO3)csc1N	none
CC(=O)c1ccc(C(=O)Nc2sc3c(c2C(N)=O)CCN(Cc2ccccc2)C3)cc1	D1 ag 63
O=[N+]([O-])c1ccc(Oc2cc(NC3CCCCCCC3)c([N+](=O)[O-])cc2[N+](=O)[O-])cc1	none
COc1ccccc1NC(=O)COC(=O)C1CC2C=CC1C2 (stereo unspecified)	none
O=C(Nc1nc2ccc(F)cc2s1)c1nc(S(=O)(=O)Cc2ccccc2)ncc1Cl	none
COCC(=O)NC1CCN(CC(=O)Nc2ccc(OC)cc2[N+](=O)[O-])CC1	D1 antagonist -38.2
O=C(CN1CCN(CC(=O)Nc2ccccc2Cl)CC1)Nc1ccc(F)c(F)c1	none
CCn1nc(C)c(CNC(=O)c2cc(COc3ccccc3SC)on2)c1C	D1 antagonist -48.8
Cc1ccc(CSc2nc3c(cc2C#N)CCC3)cc1	D1 antagonist -35
O=c1[nH]c(CN2CCN(c3ccccc3)CC2)nc2ccccc12	none
Fc1ccc(N2CCN(c3nnnn3-c3ccccc3)CC2)cc1	D1 antagonist -39.9
Cc1ccc(S(=O)(=O)NCCC(=O)NC2CCC(C)CC2)cc1 (stereo unspecified)	none
O=C(COC(=O)C1CCCCC1)Nc1ccc(N2CCCCC2)cc1	D1 antagonist -30
Cc1ccc(NC(=O)C2CCC(CNS(=O)(=O)c3csc(C(N)=O)c3)CC2)cc1Cl (stereo unspecified)	none
CCCC12CN3CC(C)(CN(C1)C3c1cn(C)c3ccccc13)C2=O (stereo unspecified)	none
c1ccc(CCNc2ncnc3c2cnn3-c2ccccc2)cc1	none
CC(C)C[C@H](NC(=O)c1[nH]cnc1C(=O)N[C@H](C)c1ccccc1)C(=O)OC(C)(C)C	none
O=C1C=C(c2ccccc2)C(=O)N1Nc1ccccc1	TRHR PAM 33
CCCOc1cc(C)nc(-c2ccccc2O)n1	none
CCOC(=O)c1nc(S(C)(=O)=O)ncc1Cl	none
CCOC(=O)C1(CCc2ccccc2)CCN(Cc2ccc(O)cc2)CC1	D1 antagonist -86
CC1CN(C(=O)N2CCC(C(=O)NCCCc3ccccc3)CC2)c2cc(Cl)ccc2O1 (stereo unspecified)	D1 antagonist -57
CC1=CC(C)(C)NC(=S)N1c1cc(C)cc(C)c1	D1 antagonist -51
Cc1ccc(CNC(=O)CCC(=O)N2CC(C)Oc3ccccc32)cc1 (stereo unspecified)	none
Cc1ccc(CSCCNC(=O)CN(c2cccc(C)c2C)S(=O)(=O)c2ccccc2)cc1	none
CC1=NN(c2cccc([N+](=O)[O-])c2)C(=O)C1	D1 ag 43
O=C(c1ccc(-c2ccccc2)cc1)c1ccccc1C(=O)N1CCOCC1	none
CC(=O)Nc1ccc(N2C(=O)c3cccc4c(O)ccc(c34)C2=O)cc1	D1 ag 283, TRHR PAM 35, TRHR ag 199
COc1ccc(C(=O)NNC(=O)C(=O)NCc2ccccc2)cc1	D1 antagonist -48
CNCCCC1Sc2ccccc2Oc2ccccc21 (stereo unspecified)	D1 antagonist -42
O=c1c2ccccc2nc(SCc2cn3ccsc3n2)n1-c1ccc(F)cc1	none
O=c1nccc(N/N=C/c2ccccc2)[nH]1	none
CCOC(=O)N1CCN(CCC(=O)c2ccc(OC)cc2)CC1	D1 antagonist -35
CCCCNC(=S)N/N=C1\C(=O)c2cccc3cccc1c23	none
Cc1cc(-c2cccs2)c2c(N)c(C(=O)c3ccc4c(c3)OCO4)sc2n1	D1 ag 61
Cc1cc(C)c(S(=O)(=O)NCc2ccc3c(c2)OCO3)c(C)c1	D1 antagonist -36
CN(C)CCNc1nc2sc3c(c2c(=O)n1-c1ccc(F)cc1)CCCCC3	none
COc1ccc(N(CC(=O)NCCc2ccccc2)S(=O)(=O)c2ccc(OC)c(OC)c2)cc1	none
Cc1c(Br)ccc(NC(=O)Cn2nc(-c3cccs3)ccc2=O)c1C	none
COc1cccc(CC(=O)Nc2sc3c(c2C(N)=O)CCCC3)c1	none
COc1ccc(S(=O)(=O)N(CC(=O)NCCc2ccccc2)c2ccc(Cl)cc2)cc1	D1 ag 40
COC(=O)C1=NN(C(=O)c2cccc(Br)c2)C(O)(c2ccc(Cl)cc2)C1 (stereo unspecified)	D1 ag 106
